Bioassay records: PubChem BioAssay, National Center for Advancing Translational Sciences (NCATS)
Shown are actives, neighbours in structure and some others; about 7.3% of the full set was active somewhere.
AmpC inh no detg – qHTS Inhibitors of AmpC Beta-Lactamase (assay without detergent) | AID 485341, 2010 | 330,000 compounds, 0.52% hits | AmpC nitrocefin hydrolysis, absorbance 480 nm, 0.0001% Triton | Potency, µM (highest dose often 57.1 µM), hits mostly inhibitors; note: nearly all actives have a fitted effect of over 20% in size
Target sequence (P00811 whole entry, looked up): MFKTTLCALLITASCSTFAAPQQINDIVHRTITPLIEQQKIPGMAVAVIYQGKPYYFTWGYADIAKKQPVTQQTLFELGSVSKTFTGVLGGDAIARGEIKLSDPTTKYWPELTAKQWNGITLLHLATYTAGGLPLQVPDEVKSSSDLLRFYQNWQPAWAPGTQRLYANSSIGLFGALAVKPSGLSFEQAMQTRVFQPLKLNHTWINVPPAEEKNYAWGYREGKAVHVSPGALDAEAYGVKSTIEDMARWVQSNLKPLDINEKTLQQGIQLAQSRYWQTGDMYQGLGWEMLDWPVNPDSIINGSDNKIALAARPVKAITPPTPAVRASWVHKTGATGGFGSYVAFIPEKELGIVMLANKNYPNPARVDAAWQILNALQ
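20 mM phosphate pH 7.0 + 0.01% (detergent screen) or 0.0001% Triton X-100; 5.3 nM AmpC reagent; cpd preinc 15 min RT; nitrocefin (800 uM stock) to start; A480 q20 s × 4 min; Activity was normalised to no-enzyme and no-compound control wells.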
FMDV antiviral – High Throughput Screening for Foot and Mouth Disease Virus Antivirals | FMDV antiviral cell-based qHTS | Potency, µM (titrated, usually from 57.9 µM), usual class: inhibitors | 410,000 compounds, 1.2% hits; calls by dose curve; tested in HEK293T cells; note: read-out not given here; nearly all actives have a fitted effect of over 45% in size
AmpC detergent – qHTS Inhibitors of AmpC Beta-Lactamase (assay with detergent). P00811. AmpC hydrolysis of nitrocefin, absorbance 480 nm, 0.01% Triton. Potency, µM (highest dose often 114 µM), hits mostly inhibitors. 370,000 compounds, 0.041% hits. AID 485294, 2010; note: nearly all actives have a fitted effect of over 25% in size
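AmpC (5.3 nM in the dispensed reagent) in 20 mM phosphate pH 7.0 with 0.01% (detergent screen) or 0.0001% Triton X-100 was preincubated with compounds for 15 min at room temperature. Nitrocefin was then added from an 800 uM solution, and hydrolysis was followed at 480 nm.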
HCV inh – qHTS Assay for Inhibitors of Hepatitis C Virus (HCV); 340,000 compounds, 3.4% hits; Potency, µM (series often up to 41.8 µM), hits mostly inhibitors; AID 651820, 2012; Huh7.5.1 HCVcc-Cre infection, luciferase reporter, 44 h
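Luciferase read-out (15 sec integration) after a 15 min room-temperature substrate step quantifies HCVcc-Cre infection. Cells, 1,000 per well, had compound added 4 h post-plating, then virus at ~0.5 moi, and were cultured 44 h.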
HCMV inh – qHTS Assay for inhibitors of the human cytomegalovirus (HCMV); HFF cells, HCMV-luciferase reporter, 72 h; active compounds read low; activity change, negative = inhibition, % at 57.5 µM; AID 1259415, 2018; 410,000 compounds, 4.5% hits; in the data active = activity change below about -60%; inconclusive = no clear call, values can overlap the other calls; inactive = above about -39%
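Compounds were evaluated in HFFs infected with an HCMV luciferase reporter virus (MOI 1 PFU/cell). Luciferase in lysates collected 72 h post infection served as the replication measure.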
Hits are given with their value; n = inactive; u = inconclusive; x = no result shown; + = active, no number; [ ] = another dose, or the depositor's remark. Unless noted, calls come from the whole dose curve; as a rule, active = well fitted curve in the direction sought with a large enough effect; inconclusive = small, poorly fitted or top-dose-only effect, or another doubt; inactive = no such curve, though single readings can be large; an effect the other way counts as inactive or inconclusive.

SMILES	AmpC inh no detg	FMDV antiviral	AmpC detergent	HCV inh	HCMV inh
O=C(CCS(=O)(=O)c1ccc(Br)cc1)N1CCN(c2ccc(F)cc2)CC1	n	n	n	n	-65
O=c1[nH]c(=O)n(Cc2ccco2)c2c1C(C(F)(F)F)(C(F)(F)F)N=C(CCc1ccccc1)N2	n	n	u	u	n
CC1(c2nnc(-c3ccncc3)o2)CC(c2ccc(Cl)cc2)=NO1 (stereo unspecified)	x	u	x	11µM	n
CCN1CCN(CCCN(Cc2ccco2)C(=S)Nc2ccc(C)c(Cl)c2)CC1	n	n	n	8.91µM	n
O=C(Cn1c(=O)n(Cc2nc(-c3ccccc3)no2)c(=O)c2ccccc21)Nc1cccc(Cl)c1	x	u	n	x	n
CN1c2ccccc2N(C)C1(C)c1ccccc1	n	n	n	n	-92.8
Cc1ccc(-c2c(C(=O)N3CCN(c4cccc(C)c4)C(C)C3)oc(=O)c3ccccc23)cc1 (stereo unspecified)	x	u	n	x	-70
Cc1ccc(NC(=O)CCc2ccc(S(=O)(=O)NC3CCCCC3)cc2)cc1	n	n	n	u	n
COc1ccc(Cn2c(-c3ccc(C)cc3)c[n+]3ccccc23)cc1	n	u	n	u	-96.9
Cc1csc(NC(=O)C2COc3ccccc3O2)n1 (stereo unspecified)	n	12.6µM	n	n	n
COC(=O)c1cc(NC(C)=O)ccc1N1CCOCC1	n	n	n	n	n
CN1/C(=C\C(=S)Nc2ccccc2)C(C)(C)c2ccccc21	n	n	n	u	-71
COc1ccc(Br)cc1CNC(=O)c1ccc(-n2c(C)cc3c2CCC(C)C3)cc1 (stereo unspecified)	x	n	n	x	n
O=c1[nH]c2cc3c(cc2cc1C(c1nnnn1C1CCCCC1)N1CCSCC1)OCCO3 (stereo unspecified)	n	n	n	n	-107
N=c1c2c(n(Cc3ccc(F)cc3)c3c1CCC3)CCCC2	n	u	n	n	-100
O=C(c1ccc(OCC2CCCO2)cc1)N1CCN(S(=O)(=O)c2cccc(F)c2)CC1 (stereo unspecified)	n	n	u	n	n
CCCc1nc(SCC(=O)N2CCCc3ccccc32)c2c(=O)n(C)c(=O)n(C)c2n1	39.8µM	n	n	10µM	x
Cc1cccc(C)c1NC(=O)Cn1cnc2c(=O)n(C)c(=O)n(C)c21	n	n	u	n	n
C=CCn1c(=S)[nH]c2ccc(Br)cc2c1=O	n	n	n	n	-61
CCC(C)N1C(=O)N(c2cccc(Cl)c2)C(C)(O)CC1(C)C (stereo unspecified)	n	n	n	n	u
CCOc1ccc(NC(=O)CSc2nc(-c3cccs3)cc(C(F)(F)F)n2)c([N+](=O)[O-])c1	n	n	n	n	-100.9
CCN(CC)c1ccc(/C=N/NC(=O)Cc2cccs2)c(O)c1	n	n	n	u	-99.9
CC1(c2nnc(-c3ccccc3)o2)CC(c2cccc(Cl)c2)=NO1 (stereo unspecified)	n	n	n	u	n
CC(C)NC(=O)N1Cc2cc(C(=O)NC3CCC3)nc(-c3cccc(-c4cncnc4)c3)c2[C@H]1CCO	x	n	x	x	n
COc1ccc([C@H]2CC(=O)C=C(c3cc(C)ccc3OC)C2)cc1	n	n	n	7.94µM	n
SMILES	AmpC inh no detg	FMDV antiviral	AmpC detergent	HCV inh	HCMV inh
CO/N=C(\c1nonc1N)N1CCN(c2ccc(Cl)cc2[N+](=O)[O-])CC1	n	35µM	n	u	n
O=C(CCc1ccccc1)NC1CC(=O)N(c2cccc(F)c2)C1 (stereo unspecified)	x	n	n	x	n
Cc1ccc(NC(=O)CN(C)C(=O)Cc2ccc(Cl)c(Cl)c2)cc1	n	n	u	n	n
CCN1/C(=C/c2cccc[n+]2C)Sc2ccc(OC)cc21	n	u	n	3.5µM	-94
O=C(c1ccc2c(c1)N(Cc1cccc(Cl)c1)C(=O)c1ccccc1S2(=O)=O)N1CCN(Cc2ccccc2)CC1	x	n	n	x	-67
Cc1ccccc1C(=O)O/N=C(\N)c1ccccc1	n	11µM	n	u	n
[N-]=[N+]=NC1CC(CO)OC1n1ccc(=O)[nH]c1=O (stereo unspecified)	n	n	n	n	n
Cc1cc(C)n(-c2ccc(C(=O)NCC(=O)Nc3cc(Cl)ccc3Cl)cc2)n1	n	n	x	n	+
CCN(Cc1ccccc1)S(=O)(=O)c1cc(Br)cc2c1N(C(=O)C1CC1)CC2	x	n	n	x	u
O=C(COC(=O)c1ccc([N+](=O)[O-])s1)c1ccc[nH]1	n	n	x	n	n
COc1ccc(-n2ncc3c(N4CCN(c5cccc(C)c5)C(C)C4)ncnc32)cc1 (stereo unspecified)	x	20µM	n	x	-66
Cc1ccc(-c2nn(-c3ccc(F)cc3)cc2C(=O)N2CCN(C3CCS(=O)(=O)C3)CC2)cc1 (stereo unspecified)	n	n	u	n	n
CCN1/C(=C/C(C)=O)Sc2ccc(OC)cc21	n	n	n	n	n
CC(C)(C)OC(=O)NNC1CC(=O)N(c2ccccc2F)C1=O (stereo unspecified)	n	n	n	n	-71
O=C(CSc1ccccc1)N/N=C/c1ccccc1O	n	n	n	u	u
Cn1ncc2c(N3CCN(c4cccc(Cl)c4)CC3)ncnc21	x	16µM	n	x	n
COc1ccc(-n2ncc3c(NCC(C)C)ncnc32)cc1	n	n	n	14µM	n
CNc1ccccc1C(C)(C)c1cc(C)[nH]n1	n	n	n	n	-65
Fc1ccc(NC(=S)Nc2ccc(Br)cc2)cc1	n	n	n	u	-79
Cc1ccccc1CS(=O)(=O)c1nnc([C@H](CC(C)C)NC(=O)OC(C)(C)C)o1	u	u	14µM	n	n
Nc1c(N2CCN(c3ccccc3)CC2)c2ccccc2oc1=O	n	n	u	n	-100.2
O=C(Nc1nc(-c2cc(F)ccc2F)cs1)c1ccccn1	n	n	n	u	n
O=C(CCCOc1ccccc1)Nc1ccc(Cl)c(S(=O)(=O)N2CCOCC2)c1	n	28µM	x	7.1µM	-73
CC(C)N1CC(C(=O)Nc2ccc(Cl)cc2Cl)CC1=O (stereo unspecified)	x	n	x	x	n
O=C(Nc1cc(C(F)(F)F)ccc1Cl)c1cccnc1	n	n	n	n	u
COc1ccccc1C(=O)NC(=S)/C=C1/N(C)c2ccccc2C1(C)C	n	u	n	u	-92
